Experimental data taken from PubChem BioAssay (Tox21).
Results filed as inconclusive are left out. Where a call stands in place of a potency, no number is given. The source made the active and inactive calls. Unless noted, calls follow the shape of the dose curve; as a rule, active = well fitted curve in the direction sought with a large enough effect in the repeat runs; inconclusive = weak or mixed curves; inactive = no such curve, though single readings can be large; an effect the other way counts as inactive or inconclusive.

Columns and labels:
[1] = qHTS assay to identify small molecule antagonists of the peroxisome proliferator-activated receptor gamma (PPARg) signaling pathway - cell viability counter screen (AID 743194); conditions: PPARg-bla HEK293H viability, CellTiter-Glo luminescence, 17 h, co-treated with 50 nM rosiglitazone; series mostly up to 62.6 µM; also: nearly all actives have a fitted effect of over 55% in size
In short: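 PPARg-UAS-bla HEK293H cells were plated, rested 5 h at 37 C, then treated with compounds plus rosiglitazone (50 nM final) for 17 h at 37 C; viability was then read by CellTiter-Glo luminescence after 30 min at room temperature.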

[2] = qHTS assay for small molecule agonists of the antioxidant response element (ARE) signaling pathway (AID 743202; active = well fitted activation curve with a large enough effect in the signal ratio in the repeat runs, not every such curve was filed as active; the % refers to the signal ratio); conditions: HepG2 ARE-bla reporter, beta-lactamase FRET, 16 h; series mostly up to 73.3 µM
In short: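 Compounds delivered in DMSO to ARE-bla HepG2 cells (2,000 cells/well, pre-incubated 5 h) and left 16 h at 37 C. LiveBLAzer B/G FRET substrate then added for 2 h at RT before fluorescence reading.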

[3] = qHTS assay for small molecule agonists of the antioxidant response element (ARE) signaling pathway - cell viability counter screen (AID 743203; calls by dose curve; also: nearly all actives have a fitted effect of over 55% in size; also: potency is read from the fitted curve at half-maximal effect); conditions: ARE-bla HepG2 viability, CellTiter-Glo luminescence, 16 h; series mostly up to 73.3 µM
In short: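 ARE-bla HepG2 cells were plated, rested 5 h at 37C/5% CO2, then exposed to compounds in DMSO for 16 h. Viability was read as CellTiter-Glo luminescence after 30 min at room temperature, in the same wells as the ARE screen.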

[4] = qHTS assay for small molecule activators of the heat shock response signaling pathway - cell viability counter screen (AID 743209); conditions: HSE-bla HeLa viability, CellTiter-Glo luminescence, 5 h; series mostly up to 62.6 µM; also: nearly all actives have a fitted effect of over 50% in size
In short: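 HSE-bla HeLa cells plated overnight, then exposed to Tox21 compounds (23 nL in DMSO) for 5 h at 37 C. After the bla reporter read, CellTiter-Glo was added in the same wells and luminescence read after 30 min at room temperature.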

[5] = qHTS assay to identify small molecule agonists of the peroxisome proliferator-activated receptor delta (PPARd) signaling pathway - cell viability counter screen (AID 743211); conditions: PPARd-bla HEK293H viability, CellTiter-Glo luminescence, 17 h; series mostly up to 62.6 µM; also: nearly all actives have a fitted effect of over 55% in size
In short: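 In the same wells used for beta-lactamase reporter measurement, cytotoxicity is scored by CellTiter-Glo. HEK293H PPARd-bla cells receive compound for 17 h at 37C following a 5 h settling period.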

[6] = target: Peroxisome proliferator-activated receptor delta (Homo sapiens) (UniProt Q03181); assay: qHTS assay to identify small molecule agonists of the peroxisome proliferator-activated receptor delta (PPARd) signaling pathway (AID 743212; calls by dose curve); conditions: HEK293H PPARd-UAS-bla, beta-lactamase FRET ratio, 17 h; series mostly up to 62.6 µM
In short: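 A PPARd-bla HEK293H line with beta-lactamase under an Upstream Activator Sequence is treated with compounds at 37 C. Substrate loading for 2 h at room temperature precedes the fluorescence measurement.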

[7] = qHTS assay to identify small molecule antagonists of the peroxisome proliferator-activated receptor delta (PPARd) signaling pathway - cell viability counter screen (AID 743213); conditions: PPARd-bla HEK293H viability, CellTiter-Glo luminescence, 17 h; series mostly up to 62 µM; also: nearly all actives have a fitted effect of over 50% in size
In short: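 Viability counter-screen, qHTS format: PPARd-bla HEK293H, L165041 300 nM final, 17 h compound exposure at 37 C, CellTiter-Glo luminescence after 30 min RT.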

[8] = target: Peroxisome proliferator-activated receptor delta (Homo sapiens) (UniProt Q03181); assay: qHTS assay to identify small molecule antagonists of the peroxisome proliferator-activated receptor delta (PPARd) signaling pathway (AID 743215; active = well fitted inhibition curve with a large enough effect in the signal ratio in the repeat runs, not every such curve was filed as active; the % refers to the signal ratio;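 also: cells stimulated with agonist L165041 at 300 nM final during compound exposure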); conditions: HEK293H PPARd-UAS-bla, beta-lactamase FRET ratio, antagonist, 17 h; series mostly up to 62 µM
In short: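 PPARd-bla HEK293H cells (UAS-bla reporter) preincubated 5 h, then given compound plus 300 nM final L165041 agonist for 17 h at 37 C. Beta-lactamase activity read by LiveBLAzer B/G FRET substrate fluorescence after 2 h at room temperature.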

[9] = target: Bile acid receptor (Homo sapiens) (UniProt Q96RI1); assay: qHTS assay to identify small molecule antagonists of the farnesoid-X-receptor (FXR) signaling pathway (AID 743217; active = well fitted inhibition curve with a large enough effect in the signal ratio in the repeat runs, not every such curve was filed as active; the % refers to the signal ratio); conditions: HEK293T FXR-UAS-bla, beta-lactamase ratio, CDCA-stimulated, 16 h; series mostly up to 62.6 µM
In short: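 FXR-UAS-bla HEK 293T cells (beta-lactamase reporter) given compound plus chenodeoxycholic acid (50 uM final), 16 h at 37C. LiveBLAzer B/G FRET substrate added for 2 h at room temperature; fluorescence read.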

[10] = qHTS assay to identify small molecule agonists of the farnesoid-X-receptor (FXR) signaling pathway - cell viability counter screen (AID 743218); conditions: FXR-bla HEK293T viability, CellTiter-Glo luminescence, 16 h; series mostly up to 62.6 µM; also: nearly all actives have a fitted effect of over 45% in size
In short: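 FXR-UAS-bla HEK 293T cells exposed to compounds for 16 h at 37C. Cytotoxicity read in the same wells by CellTiter-Glo luminescence after 30 min at room temperature, following the beta-lactamase FRET read.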

[11] = target: Bile acid receptor (Homo sapiens) (UniProt Q96RI1); assay: qHTS assay to identify small molecule agonists of the farnesoid-X-receptor (FXR) signaling pathway (AID 743220; active = well fitted activation curve with a large enough effect in the signal ratio in the repeat runs, not every such curve was filed as active; the % refers to the signal ratio); conditions: HEK293T FXR-UAS-bla, beta-lactamase FRET ratio, 16 h; series mostly up to 62.6 µM
In short: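 Beta-lactamase reporter under UAS control in GeneBLAzer FXR HEK 293T cells (5000/well) measured with LiveBLAzer FRET substrate after 2 h at room temperature. Compound exposure lasted 16 h at 37C.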

[12] = qHTS assay to identify small molecule antagonists of the farnesoid-X-receptor (FXR) signaling pathway - cell viability counter screen (AID 743221; active = well fitted cell-killing curve with a large enough effect in the repeat runs, not every such curve was filed as active; also: nearly all actives have a fitted effect of over 50% in size); conditions: FXR-bla HEK293T viability, CellTiter-Glo luminescence, 16 h; series mostly up to 62.6 µM
In short: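 Here viability was scored by luminescence after CellTiter-Glo addition to wells already read for beta-lactamase. Prior treatment: compound plus CDCA (50 uM final), 16 h, 37 C, HEK 293T FXR-bla cells.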

[13] = target: Vitamin D3 receptor (Homo sapiens) (UniProt P11473); assay: qHTS assay to identify small molecule agonists of the vitamin D receptor (VDR) signaling pathway (AID 743222; calls by dose curve); conditions: HEK293T VDR-UAS-bla, beta-lactamase FRET ratio, 16 h; series mostly up to 63.5 µM
In short: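 VDR-bla cells plated 4 h at 37 C, then exposed to compounds for 16 h at 37 C. Beta-lactamase reporter activity measured by fluorescence after 2 h room-temperature loading with LiveBLAzer B/G FRET substrate.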

[14] = target: Aryl hydrocarbon receptor (Homo sapiens) (UniProt P35869); assay: qHTS assay to identify small molecule that activate the aryl hydrocarbon receptor (AhR) signaling pathway (AID 743085); conditions: HepG2 AhR-luc (HG2L7.5c1), luciferase, 24 h; series mostly up to 70.3 µM;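 also: HG2L7.5c1 human HepG2 liver cells with stably integrated DRE-driven firefly reporter; nearly all actives have a fitted effect of over 15% in size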
In short: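 Stably transfected human liver carcinoma cells (HG2L7.5c1; 20 DRE-firefly luciferase) were incubated 5 h, dosed, and kept 24 h at 37C. Agonism was scored from increased luciferase luminescence.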

[15] = qHTS assay to identify small molecule that activate the aryl hydrocarbon receptor (AhR) signaling pathway - cell viability counter screen (AID 743086); conditions: HepG2-AhR-luc viability, CellTiter-Fluor, 24 h; series mostly up to 70.3 µM;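 also: HepG2 liver cells carrying the AhR DRE luciferase reporter; nearly all actives have a fitted effect of over 45% in size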
In short: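 HepG2-AhR-luc (HG2L7.5c1) cells, 4000/well, were preincubated 5 h at 37C, exposed to compound in qHTS format for 24 hr at 37C, then given CellTiter-Fluor for 30 min; viability was read as fluorescence in the reporter wells.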

[16] = target: Peroxisome proliferator-activated receptor gamma (Homo sapiens) (UniProt P37231); assay: qHTS assay to identify small molecule agonists of the peroxisome proliferator-activated receptor gamma (PPARg) signaling pathway (AID 743094; active = well fitted activation curve with a large enough effect in the signal ratio in the repeat runs, not every such curve was filed as active; the % refers to the signal ratio); conditions: HEK293H PPARg-UAS-bla, beta-lactamase FRET ratio, 17 h; series mostly up to 57 µM
In short: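 GeneBLAzer PPARg UAS-bla HEK293H cells were plated, rested 5 h, then exposed to compounds for 17 h at 37C. Beta-lactamase activity was read by LiveBLAzer B/G FRET substrate fluorescence after 1 h at room temperature.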

[17] = qHTS assay for small molecule activators of the heat shock response signaling pathway (AID 743210; active = well fitted activation curve with a large enough effect in the signal ratio in the repeat runs, with a control signal flat, not every such curve was filed as active; the % refers to the signal ratio;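 also: HeLa cells with beta-lactamase reporter driven by heat shock elements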); conditions: HeLa HSE-bla reporter, beta-lactamase ratio, 5 h; series mostly up to 62.6 µM
In short: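 Reporter gene assay: HeLa cells stably bearing an HSE-bla construct, compound treatment 5 h at 37 C, LiveBLAzer substrate 2.5 h at RT, fluorescence intensity.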

[18] = target: Vitamin D3 receptor (Homo sapiens) (UniProt P11473); assay: qHTS assay to identify small molecule antagonists of the vitamin D receptor (VDR) signaling pathway (AID 743223; active = well fitted inhibition curve with a large enough effect in the signal ratio in the repeat runs, not every such curve was filed as active; the % refers to the signal ratio); conditions: VDR-UAS-bla HEK293T, beta-lactamase FRET ratio, 16 h; series mostly up to 61 µM
In short: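 Inhibition of agonist-driven VDR signalling is scored in VDR-bla cells: 3 nM final 1alpha,25-dihydroxyvitamin D3 plus compound, 16 h at 37C, then beta-lactamase detection by FRET substrate fluorescence after 2 h.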

[19] = target: Peroxisome proliferator-activated receptor gamma (Homo sapiens) (UniProt P37231); assay: qHTS assay to identify small molecule antagonists of the peroxisome proliferator-activated receptor gamma (PPARg) signaling pathway (AID 743191; calls by dose curve; also: nearly all actives have a fitted effect of over 30% in size); conditions: HEK293H PPARg-UAS-bla, beta-lactamase ratio, antagonist, 17 h; series mostly up to 62.6 µM
In short: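 GeneBLAzer PPARg UAS-bla HEK293H cells carrying a UAS-driven beta-lactamase reporter were plated at 3000 cells/well, preincubated 5 h at 37C, then given compound for 17 h at 37C; LiveBLAzer B/G FRET substrate was read after 1 h at room temperature.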

[20] = qHTS assay to identify aromatase inhibitors - cell viability counter screen (AID 743084); conditions: MCF-7 aro ERE viability, CellTiter-Fluor, 24 h; series mostly up to 70.3 µM;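 also: cells stimulated with testosterone during compound exposure; nearly all actives have a fitted effect of over 55% in size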

Vitamin D3 receptor (Homo sapiens), sequence (P11473 whole entry, looked up): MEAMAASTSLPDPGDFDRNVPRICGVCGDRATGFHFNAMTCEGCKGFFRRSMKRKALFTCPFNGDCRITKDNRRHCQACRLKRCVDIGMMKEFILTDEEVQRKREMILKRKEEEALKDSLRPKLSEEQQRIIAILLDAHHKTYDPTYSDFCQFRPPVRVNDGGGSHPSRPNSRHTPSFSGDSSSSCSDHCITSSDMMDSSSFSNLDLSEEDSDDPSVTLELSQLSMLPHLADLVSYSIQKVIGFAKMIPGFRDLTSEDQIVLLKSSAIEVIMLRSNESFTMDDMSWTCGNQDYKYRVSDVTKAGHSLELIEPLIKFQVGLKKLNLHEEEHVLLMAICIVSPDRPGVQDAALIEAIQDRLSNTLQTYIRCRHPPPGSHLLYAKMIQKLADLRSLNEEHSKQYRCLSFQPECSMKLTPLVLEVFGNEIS
Peroxisome proliferator-activated receptor gamma (Homo sapiens), sequence (P37231 whole entry, looked up): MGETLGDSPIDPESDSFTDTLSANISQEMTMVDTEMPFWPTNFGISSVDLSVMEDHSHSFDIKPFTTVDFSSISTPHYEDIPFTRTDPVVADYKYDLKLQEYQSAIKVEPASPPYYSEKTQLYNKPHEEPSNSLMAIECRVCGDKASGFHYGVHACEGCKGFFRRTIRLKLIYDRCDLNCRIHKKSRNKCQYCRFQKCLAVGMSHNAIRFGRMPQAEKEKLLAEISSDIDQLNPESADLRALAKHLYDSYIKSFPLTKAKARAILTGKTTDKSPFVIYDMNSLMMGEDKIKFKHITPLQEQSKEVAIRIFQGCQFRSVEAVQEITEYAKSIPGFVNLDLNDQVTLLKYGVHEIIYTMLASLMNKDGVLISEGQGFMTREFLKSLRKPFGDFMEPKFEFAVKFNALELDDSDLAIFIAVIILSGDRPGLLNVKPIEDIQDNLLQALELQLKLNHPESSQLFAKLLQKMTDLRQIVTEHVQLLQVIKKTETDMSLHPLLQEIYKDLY
Aryl hydrocarbon receptor (Homo sapiens), sequence (P35869 whole entry, looked up): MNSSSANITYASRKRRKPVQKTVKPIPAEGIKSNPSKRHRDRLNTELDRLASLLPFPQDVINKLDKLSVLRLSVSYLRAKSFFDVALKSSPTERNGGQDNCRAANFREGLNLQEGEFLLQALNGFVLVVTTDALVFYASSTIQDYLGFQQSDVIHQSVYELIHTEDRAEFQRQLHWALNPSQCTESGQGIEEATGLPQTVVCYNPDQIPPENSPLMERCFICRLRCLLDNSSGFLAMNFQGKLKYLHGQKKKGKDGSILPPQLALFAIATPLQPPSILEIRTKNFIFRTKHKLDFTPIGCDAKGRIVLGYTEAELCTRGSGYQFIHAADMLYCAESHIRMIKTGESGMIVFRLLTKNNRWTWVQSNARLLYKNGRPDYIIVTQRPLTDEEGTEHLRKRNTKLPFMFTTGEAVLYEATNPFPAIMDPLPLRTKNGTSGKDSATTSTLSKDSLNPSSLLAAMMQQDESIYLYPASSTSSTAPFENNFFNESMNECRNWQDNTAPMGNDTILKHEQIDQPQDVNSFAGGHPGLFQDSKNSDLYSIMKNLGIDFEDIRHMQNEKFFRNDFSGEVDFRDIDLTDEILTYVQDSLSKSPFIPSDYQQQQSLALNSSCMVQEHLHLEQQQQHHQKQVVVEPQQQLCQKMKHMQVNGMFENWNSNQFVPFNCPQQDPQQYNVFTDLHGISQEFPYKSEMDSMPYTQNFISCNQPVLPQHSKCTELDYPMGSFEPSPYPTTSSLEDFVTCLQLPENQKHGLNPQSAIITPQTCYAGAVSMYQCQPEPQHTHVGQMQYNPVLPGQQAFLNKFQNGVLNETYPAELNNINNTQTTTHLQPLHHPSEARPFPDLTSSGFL
Peroxisome proliferator-activated receptor delta (Homo sapiens), sequence (Q03181 whole entry, looked up): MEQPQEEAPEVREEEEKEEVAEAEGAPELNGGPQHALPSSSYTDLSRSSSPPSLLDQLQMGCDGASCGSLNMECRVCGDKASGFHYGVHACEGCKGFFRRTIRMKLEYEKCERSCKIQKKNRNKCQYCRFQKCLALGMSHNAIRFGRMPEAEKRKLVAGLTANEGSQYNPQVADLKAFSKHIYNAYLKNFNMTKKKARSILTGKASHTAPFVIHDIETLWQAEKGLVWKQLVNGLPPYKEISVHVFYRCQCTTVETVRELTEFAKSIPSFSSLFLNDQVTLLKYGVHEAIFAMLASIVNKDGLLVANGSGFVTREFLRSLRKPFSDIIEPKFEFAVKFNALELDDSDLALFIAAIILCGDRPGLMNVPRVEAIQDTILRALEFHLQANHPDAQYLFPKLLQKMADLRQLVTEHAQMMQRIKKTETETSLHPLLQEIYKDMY
Bile acid receptor (Homo sapiens), sequence (Q96RI1 whole entry, looked up): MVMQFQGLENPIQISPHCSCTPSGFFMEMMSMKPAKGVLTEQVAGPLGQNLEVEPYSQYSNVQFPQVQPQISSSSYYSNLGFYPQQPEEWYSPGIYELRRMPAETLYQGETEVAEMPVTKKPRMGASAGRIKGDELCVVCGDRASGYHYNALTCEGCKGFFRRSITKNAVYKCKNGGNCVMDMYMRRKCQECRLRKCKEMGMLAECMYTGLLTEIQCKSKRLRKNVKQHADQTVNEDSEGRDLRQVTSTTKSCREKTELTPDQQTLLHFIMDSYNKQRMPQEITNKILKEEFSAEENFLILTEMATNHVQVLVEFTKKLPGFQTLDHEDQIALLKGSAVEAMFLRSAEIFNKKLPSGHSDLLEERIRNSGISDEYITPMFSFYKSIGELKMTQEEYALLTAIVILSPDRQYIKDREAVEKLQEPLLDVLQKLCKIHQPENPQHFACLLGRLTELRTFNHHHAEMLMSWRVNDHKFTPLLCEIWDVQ

Structure (SMILES)	Potency [1]	Potency [2]	Potency [3]	Potency [4]	Potency [5]	outcome [6]	Potency [7]	outcome [8]	outcome [9]	Potency [10]	outcome [11]	Potency [12]	outcome [13]	Potency [14]	Potency [15]	Potency [16]	outcome [17]	Potency [18]	Potency [19]	Potency [20]
Nc1ccc(C(=O)N2CC3CC(CN(Cc4ccccc4)C3)C2)cc1	inactive	inactive	inactive	inactive	inactive	inactive	inactive	inactive	inactive	inactive	inactive	inactive	inactive							
CC(C)(C)c1cc(O)c(C(C)(C)C)cc1O				inactive		inactive				inactive		inactive	inactive	inactive	inactive	inactive	inactive	inactive		
O=C(O)c1cn(C2CC2)c2cc(Cl)c(F)cc2c1=O	inactive	inactive	inactive	inactive	inactive		inactive	inactive				inactive	inactive				inactive	inactive		
CC(=O)c1ccc2c(c1)[C@H](NC(=O)c1ccc(F)cc1)[C@@H](O)C(C)(C)O2	inactive		inactive	inactive	inactive	inactive	inactive	inactive		inactive		inactive	inactive	inactive	inactive	inactive	inactive			
COC(Cc1ccccc1)OC	inactive	inactive			inactive		inactive			inactive		inactive	inactive	inactive	inactive	inactive	inactive	inactive	inactive	
O=C(/C=C/c1ccc(O)c(O)c1)O[C@@H]1C[C@](O)(C(=O)O)C[C@@H](O)[C@H]1O	inactive			inactive	inactive	inactive		inactive				inactive			inactive		inactive			
O=S1(=O)c2cccc3cccc(c23)N1CCCN1CCN(c2ccc(F)cc2)CC1	inactive		inactive	inactive			inactive		inactive	inactive	inactive	inactive	inactive		inactive	inactive		inactive	inactive	
CC(C)(Oc1ccc(Cl)cc1)C(=O)OCCCOC(=O)C(C)(C)Oc1ccc(Cl)cc1	inactive	inactive		inactive	inactive		inactive	inactive		inactive		inactive	inactive				inactive	inactive		
CCN(CC)CCNC(C(=O)OCCC(C)C)c1ccccc1 (stereo not given)	inactive	inactive	inactive		inactive		inactive	inactive		inactive		inactive	inactive			inactive	inactive	inactive	inactive	inactive
Nc1cnn([C@@H]2O[C@H](CO)[C@@H](O)[C@H]2O)c(=O)n1	inactive	inactive	inactive		inactive	inactive		inactive			inactive	inactive	inactive		inactive		inactive	inactive		
O=CNc1ccccc1	inactive	inactive	inactive	inactive	inactive	inactive	inactive	inactive	inactive	inactive	inactive	inactive	inactive	inactive	inactive	inactive	inactive	inactive		
Cn1sccc1=O	inactive		inactive	inactive	inactive	inactive	inactive	inactive	inactive	inactive		inactive		inactive	inactive	inactive		inactive	inactive	
CNCC[C@@H](Oc1ccccc1C)c1ccccc1	inactive		inactive				inactive	inactive		inactive		inactive	inactive				inactive	inactive		inactive
CCCCOC(=O)c1ccccc1C(=O)OCC(CC)CCCC (stereo not given)	inactive	inactive	inactive	inactive	inactive		inactive	inactive		inactive	inactive	inactive	inactive	inactive	inactive	inactive	inactive		inactive	
O=[N+]([O-])c1cccc(Cl)c1Cl		inactive	inactive	inactive	inactive	inactive	inactive	inactive	inactive	inactive	inactive	inactive	inactive		inactive	inactive	inactive		inactive	
C=CC(C)(CCC=C(C)C)OC(=O)c1ccccc1 (stereo not given)	inactive	inactive	inactive		inactive		inactive		inactive	inactive	inactive	inactive			inactive					
O=[N+]([O-])c1cc[n+]([O-])cc1			30.6 µM (active)		inactive		inactive		inactive	inactive	inactive	inactive	inactive	inactive		inactive	inactive			
